Bioassay records deposited in PubChem by several laboratories.
Only some compounds are listed: those with a hit (about 1.9% of all), similar ones and a draw of the others.
dFosB act = activators of mouse delta FosB homodimer. P13346. purified delta FosB, TAMRA-CDK5 oligo fluorescence polarization; percent of positive-control signal above neutral wells. activation, % at 25 µM. hit rate 0.99% among 340,000;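 active = mean activation above about 17%, with every replicate also reaching it, limit read from the data, passing the limit was not always enough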
Vif imaging = HIV Vif inhibition. HEK293T cells, Vif self-association by quenched fluorescence, imaging, 24 h. inhibition, % at 7.49 µM. hit rate 0.35% among 340,000. AID 602346; in the data active = inhibition above about 50%, passing the limit was not always enough
GSIS activator = GLuc luminescence reporter in INS-1E cells, primary screen for activators of glucose-dependent secretion of insulin | INS-1E GLuc reporter insulin secretion, 2-3 h | hit rate 0.61% among 370,000 | activation, % at 16.6 µM;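 active = lowest replicate activation of at least 40%, so every replicate reaches that level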;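 also: 0% = median of neutral control wells and 100% = median of IBMX positive control wells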
Bfl-1 A1 inh = inhibitors of the anti-apoptotic protein A1, read as caspase activation | hit rate 0.066% among 330,000 | caspase activation, % (no concentration beside the values) | MEF A1-2A-BIM cells, Caspase-Glo 3/7 luminescence, 3 h; percent of clofoctol response, vehicle zero;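 active = over half of replicate activation scores above 10%, or exactly half above 10 with the replicate mean above 10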
Neddylation inh = blocks human cullin neddylation; P61081+Q13564; TR-FRET cullin neddylation, biochemical; inhibition, % at 25 µM; hit rate 0.58% among 360,000; AID 651699; in the data active = inhibition above about 36%
Target sequence (P61081 whole entry, looked up): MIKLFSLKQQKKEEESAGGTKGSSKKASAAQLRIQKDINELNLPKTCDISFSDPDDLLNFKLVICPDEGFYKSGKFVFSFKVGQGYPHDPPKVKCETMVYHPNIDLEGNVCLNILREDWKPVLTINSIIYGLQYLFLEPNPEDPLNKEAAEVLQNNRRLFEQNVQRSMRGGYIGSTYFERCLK
Target sequence (Q13564 whole entry, looked up): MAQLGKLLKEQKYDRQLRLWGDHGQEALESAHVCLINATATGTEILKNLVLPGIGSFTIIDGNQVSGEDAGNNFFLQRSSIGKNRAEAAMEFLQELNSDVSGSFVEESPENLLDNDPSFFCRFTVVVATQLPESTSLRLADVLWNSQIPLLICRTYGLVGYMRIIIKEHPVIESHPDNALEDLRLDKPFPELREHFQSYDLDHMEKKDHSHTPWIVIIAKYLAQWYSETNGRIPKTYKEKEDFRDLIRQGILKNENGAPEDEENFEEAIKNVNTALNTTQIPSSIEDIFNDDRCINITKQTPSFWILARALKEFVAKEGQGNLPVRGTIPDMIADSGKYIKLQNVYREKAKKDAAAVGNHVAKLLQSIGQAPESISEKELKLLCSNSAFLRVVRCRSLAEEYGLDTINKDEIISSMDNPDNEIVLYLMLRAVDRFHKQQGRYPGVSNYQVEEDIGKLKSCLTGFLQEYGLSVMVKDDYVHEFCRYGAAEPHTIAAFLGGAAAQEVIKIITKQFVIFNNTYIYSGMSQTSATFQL
Neddyl inh conf = confirmation of human cullin neddylation inhibitors; shares compounds with Neddylation inh; TR-FRET cullin neddylation biochemical assay; calls only at 25 µM; hit rate 13% among 1,800; AID 652217; in the data active = inhibition above about 40%;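 also: neddylation substrate is the cullin 1 ring ligase complex with SKP2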
An asterisk follows results filed as active; i = inactive; . = no result given; + = active, no number; ! = a repeat was not active.

SMILES | dFosB act | Vif imaging | GSIS activator | Bfl-1 A1 inh | Neddylation inh | Neddyl inh conf
CC(C)C1Oc2cc3oc(=O)ccc3cc2C1=O (stereo not drawn) | -2 | 17 | -12 | 0 | 46* | i
COc1ccc(C2=Nn3c(nnc3-c3ccccc3F)SC2)cc1OC1CCCC1 | -27 | -18 | 55 | -2 | -4 | .
CCCOc1ccc(-c2nc(C#N)c(N3CCc4ccccc4C3)o2)cc1 | 1 | 2 | . | 3 | 49* | i
O=C(N[C@@H]1CC[C@H](CCNS(=O)(=O)c2ccccc2)O[C@@H]1CO)c1cccc(F)c1 | . | . | 4 | . | . | .
CCOc1ncccc1C(=O)NCc1ccccc1 | . | . | . | -1 | . | .
c1cncc(Nc2c3ccccc3nc3ccccc23)c1 | 30* | -3 | 1 | 1 | 23 | .
CCCNC(=O)N1[C@@H](CO)[C@@H]2c3ccccc3N(C(=O)Nc3cccc(F)c3)C[C@@H]21 | . | . | 3 | . | . | .
O=C(c1ccc(F)cc1)N1CCN(c2ccc(N3CCOCC3)nn2)CC1 | -1 | -3 | -2 | 0 | . | .
Cc1cc(N2CCOCC2)n2cc(-c3ccc(F)cc3)nc2n1 | 6 | 1 | 1 | 0 | 46* | i
CC(C)(C)OC(=O)N1O[C@H]2C[C@@H]1[C@@H]1[C@@H]2N=NN1C12CC3CC(CC(C3)C1)C2 | -10 | 0 | 44* | . | 1 | .
O=C(O)Cn1nc2c3c(cccc3c1=O)-c1ccccc1-2 | -11 | 6 | 14 | 0 | 54* | i
CS(=O)(=O)Nc1ccc(C2=NN(C(=O)c3ccco3)C(c3ccccc3F)C2)cc1 (stereo not drawn) | -6 | . | 12 | 0 | 48* | i
Cc1noc(C)c1NC(=O)Nc1ccc2c(c1)CC(=O)N([C@@H](C)CO)C[C@@H](C)[C@H](CN(C)S(=O)(=O)c1ccc(F)cc1)O2 | . | . | 16 | . | . | .
O=c1c2ccccc2sn1-c1ccc(F)cc1 | 5 | 1 | 145* | -12 | 2 | .
COCCN(C(=O)COC(=O)c1cc2ccccc2cc1OC)c1c(N)n(Cc2ccccc2)c(=O)[nH]c1=O | -17 | . | -30 | -1 | 52* | +
Cc1cc(NS(=O)(=O)c2ccc(NC(=O)c3cc4c(=O)n5ccccc5nc4s3)cc2)nc(C)n1 | -26 | -2 | 5 | . | 66* | +
Cc1ccc(S(=O)(=O)N[C@H]2CC[C@H](CCNC(=O)CN3CCOCC3)O[C@H]2CO)cc1 | . | . | 6 | . | . | .
O=C(Cc1cccs1)N=Nc1c(O)[nH]c2ccccc12 | 0 | 7 | 8 | 0 | -36 | .
CN(c1ncnc(N)c1[N+](=O)[O-])C1CCS(=O)(=O)C1 (stereo not drawn) | 6 | -6 | 6 | 1 | -3 | .
Cc1c(C(=O)C(=O)NCCC2=CCCCC2)c2ccccc2n1C | -13 | -1 | . | -2 | 2 | .
C[C@@H]1CN([C@@H](C)CO)C(=O)CCCn2nncc2CO[C@@H]1CN(C)C | . | . | 0 | . | . | .
COc1cc2sc(-c3ccc(S(C)(=O)=O)cc3)c(C#CCO)c2cc1OC | -5 | -1 | 22 | -1 | 50* | +
COc1ccc2c3c([nH]c2c1)[C@@H](CO)N(C(=O)CC1CC1)CC31CN(Cc2ccncc2)C1 | . | . | 3 | . | . | .
O=C(Nc1ccc(-n2cnnn2)cc1)c1cn2ccccc2n1 | -2 | 1 | 5 | -3 | 52* | i
COc1ccccc1-c1cnc2c(c1)C(=O)N([C@@H](C)CO)C[C@H](C)[C@@H](CN(C)Cc1cncnc1)O2 | . | . | 2 | . | . | .
Fc1ccc(-c2ccc(C3[C@@H]4CN(Cc5cccc(F)c5)C[C@H]3N4)cc2)cc1 (stereo partly drawn) | . | . | 376*! | . | . | .
O=C(Nc1ccc(NC(=O)c2cccs2)cc1)c1cccs1 | 10 | -2 | -1 | -3 | 37 | .
Cc1ccc2nc(-c3ccc(NC(=O)COCC(=O)O)cc3)sc2c1 | -12 | 12 | -3 | -7 | 45* | +
CO[C@@H]1CN(C)C(=O)c2cc(NC(C)=O)ccc2OC[C@H](C)N(Cc2cccnc2)C[C@@H]1C | . | . | 2 | . | . | .
